Measured potencies and affinities stand elsewhere. Unmarked numbers belong to inactive results.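 How the source made its calls: active means compounds lowering cell ATP signal whose fitted half-maximal concentration is at most twice the top tested dose; inconclusive means flat curve with 30 to 70% signal loss, or poor fit; inactive means the rest.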
Assay: viability loss in HEK293T cells – cell-based, CellTiter-Glo luminescence, dry powder, set 6, cytotoxicity control, dose response (AID 651949)
Conditions: CellTiter-Glo ATP luminescence, 48 h; series mostly up to 26 µM; activity change, negative = cytotoxicity: at the top concentration

SMILES | activity change, negative = cytotoxicity
c1ccc(CSc2nnc(-c3ccc(-c4ccccc4)cc3)o2)cc1 | -14.9%
Brc1cccc(-c2nnc(SCc3ccccn3)o2)c1 | -29.4%
COc1ccc(-c2nnc(SCc3ccccc3)o2)cc1 | -4.21%
Fc1ccc(CSc2nnc(-c3ccc(Cl)cc3)o2)cc1 | 4.47%
c1ccc(-c2nnc(SCc3ncco3)o2)cc1 | 3.27%
FC(F)(F)c1ccc(CSc2nnc(-c3ccccc3)o2)cc1 | -5.71%
Cc1ccccc1CSc1nnc(-c2ccccc2)o1 | -19.8%
Clc1ccc(-c2nnc(SCc3cn(-c4ccccc4)nn3)o2)cc1 | 13.4%
Clc1ccc(-c2nnc(SCc3cn(Cc4ccccc4)nn3)o2)cc1 | 16.9%
CC(C)c1nnc(SCc2ccccc2)o1 | 20.4%
O=S(Cc1cn(Cc2ccccc2)nn1)c1nnc(-c2ccc(Cl)cc2)o1 (configuration not stated) | -88.3%
CC1(O)CN(CCSc2nnc(-c3ccccc3)o2)C1 | -27.9%
Clc1cccc(-c2nnc(SCc3ccccc3)o2)c1 | 13%
CS(=O)(=O)c1cccc(CSc2nnc(-c3ccccc3)o2)c1 | 0.906%
FC(F)(F)c1ccccc1-c1nnc(SCc2ccccc2)o1 | 2.29%
Clc1ccccc1CSc1nnc(-c2ccccc2)o1 | -13.2%
c1ccc(CSc2nnc(-c3ccccn3)o2)cc1 | -16.3%
c1ccc(-c2nnc(SCc3cccnc3)o2)cc1 | -16.5%
FC(F)(F)Oc1ccccc1CSc1nnc(-c2ccccc2)o1 | -5.32%
c1ccc(CSc2nnc(-c3ccco3)o2)cc1 | 10.2%
Fc1ccccc1CSc1nnc(-c2ccccc2)o1 | -18.1%
O=S(=O)(Cc1ccccc1)c1nnc(-c2ccccc2)o1 | -5.28%
